Results taken from PubChem BioAssay AID1159580 (chemical genetic matrix, 2015).
Hit rate of the full screen: of about 5,500 compounds, about 2,000 (36%) were called active. Inconclusive results (about 18%) are left out. Rule as the data show it: active = normalized growth mostly below about 0.91 (no sharp cut-off); inconclusive = no clear call, values can overlap the other calls; inactive = mostly above about 0.92. This is one part of the list.

Test: chemical genetic growth profiling, strain panel (AID 1159580);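 also: tested at 20 µM; growth read once vehicle control cultures reached saturation at 30 °C; 1 = growth at the plate median or of vehicle wells; lower values mean less growth of the strain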
Conditions: S. cerevisiae deletion strains, growth OD
[1] = locus YAL013W, strain DEP1, active compounds read low
[2] = locus YDL101C, strain DUN1, active compounds read low
[3] = locus YHR030C, strain SLT2, active compounds read low
[4] = locus YJR075W, strain HOC1, active compounds read low
[5] = locus YMR307W, strain GAS1, active compounds read low
[6] = locus YNL153C, strain GIM3, active compounds read low
[7] = locus YPL241C, strain CIN2, active compounds read low
[8] = locus YHR079C, strain IRE1, active compounds read low
[9] = locus YJL095W, strain BCK1, active compounds read low
[10] = locus YJR066W, strain TOR1, active compounds read low
[11] = locus YLR113W, strain HOG1, active compounds read low
[12] = locus YNL183C, strain NPR1, active compounds read low
[13] = locus YOR231W, strain MKK1, active compounds read low
[14] = locus YPL256C, strain CLN2, active compounds read low

Measured: normalized growth

Cc1cccc2nc(-c3ccccc3)oc(=O)c12
active: locus YLR085C, strain ARP6, active compounds read low 0.744 | locus YPL055C, strain LGE1, active compounds read low 0.781
inactive: [1] 0.966 | locus YBR229C, strain ROT2, active compounds read low 0.975 | [2] 0.968 | locus YDR150W, strain NUM1, active compounds read low 0.934 | locus YEL061C, strain CIN8, active compounds read low 0.936 | locus YGR078C, strain PAC10, active compounds read low 0.959 | locus YGR229C, strain SMI1, active compounds read low 0.984 | [3] 0.708 | locus YHR087W, strain rtc3, active compounds read low 0.953 | locus YJL187C, strain SWE1, active compounds read low 0.946 | locus YJR043C, strain POL32, active compounds read low 0.971 | [4] 0.942 | locus YKL190W, strain CNB1, active compounds read low 0.987 | locus YLR039C, strain RIC1, active compounds read low 0.826 | locus YLR058C, strain SHM2 (second series), active compounds read low 0.968 | locus YLR262C, strain YPT6, active compounds read low 0.942 | locus YML094W, strain GIM5, active compounds read low 0.88 | locus YMR219W, strain ESC1, active compounds read low 0.976 | locus YMR263W, strain SAP30, active compounds read low 0.958 | [5] 0.735 | locus YNL128W, strain TEP1, active compounds read low 0.974 | [6] 0.975 | locus YNL298W, strain CLA4 (second series), active compounds read low 0.95 | locus YNL322C, strain KRE1, active compounds read low 0.983 | locus YNR030W, strain Alg12, active compounds read low 0.929 | locus YOL006C, strain TOP1, active compounds read low 0.801 | [7] 0.915 | locus YPR135W, strain CTF4, active compounds read low 0.812

Cc1onc(-c2ccccc2Cl)c1-c1nc2ccccc2c(=O)o1
inactive: locus YAR019C, strain CDC15, active compounds read low 0.97 | locus YBL105C, strain PKC1, active compounds read low 0.975 | locus YBR135W, strain CKS1, active compounds read low 0.975 | locus YBR136W, strain MEC1, active compounds read low 0.973 | locus YBR160W, strain CDC28, active compounds read low 0.971 | locus YDL017W, strain CDC7, active compounds read low 0.969 | locus YDL028C, strain MPS1, active compounds read low 0.979 | [2] 0.963 | locus YDL108W, strain KIN28, active compounds read low 0.97 | locus YDL132W, strain cdc53, active compounds read low 0.975 | locus YDL214C, strain PRR2, active compounds read low 0.968 | locus YDR052C, strain DBF4, active compounds read low 0.969 | locus YDR054C, strain cdc34, active compounds read low 0.964 | locus YDR226W, strain ADK1, active compounds read low 0.97 | locus YDR477W, strain SNF1, active compounds read low 0.962 | locus YER123W, strain YCK3, active compounds read low 0.953 | locus YER133W, strain GLC7, active compounds read low 0.984 | locus YFL009W, strain cdc4, active compounds read low 0.974 | locus YFL029C, strain CAK1, active compounds read low 0.956 | locus YFR003C, strain YPI1, active compounds read low 0.972 | locus YFR019W, strain FAB1, active compounds read low 0.979 | locus YFR028C, strain CDC14, active compounds read low 0.973 | locus YGR040W, strain KSS1, active compounds read low 0.96 | locus YGR052W, strain FMP48, active compounds read low 1.03 | locus YGR092W, strain DBF2, active compounds read low 0.983 | [3] 0.958 | [8] 0.936 | locus YHR082C, strain KSP1, active compounds read low 0.991 | locus YHR205W, strain SCH9, active compounds read low 0.932 | locus YIL147C, strain SLN1, active compounds read low 0.969 | [9] 0.954 | locus YJL128C, strain PBS2, active compounds read low 0.925 | locus YJL157C, strain FAR1, active compounds read low 0.987 | locus YJR016C, strain ILV3, active compounds read low 0.974 | locus YJR066W, strain TOR1 (second series), active compounds read low 0.967 | [10] 0.978 | locus YKL048C, strain ELM1, active compounds read low 0.947 | locus YKL067W, strain YNK1, active compounds read low 0.961 | locus YKL101W, strain HSL1, active compounds read low 0.939 | locus YKL193C, strain SDS22, active compounds read low 0.969 | locus YKL203C, strain TOR2, active compounds read low 1.02 | [11] 0.872 | locus YLR133W, strain CKI1, active compounds read low 0.965 | locus YLR403W, strain SFP1, active compounds read low 0.953 | locus YML070W, strain DAK1, active compounds read low 0.956 | locus YMR001C, strain CDC5, active compounds read low 0.974 | locus YMR205C, strain PFK2 (second series), active compounds read low 0.955 | locus YMR277W, strain FCP1, active compounds read low 0.987 | locus YNL006W, strain LST8, active compounds read low 0.982 | locus YNL020C, strain ARK1, active compounds read low 0.969 | locus YNL161W, strain CBK1, active compounds read low 0.969 | [12] 0.96 | locus YNL207W, strain RIO2, active compounds read low 0.97 | locus YNL222W, strain SSU72, active compounds read low 0.975 | locus YNL307C, strain MCK1 (second series), active compounds read low 0.987 | locus YOL078W, strain AVO1, active compounds read low 0.976 | locus YOL136C, strain PFK27, active compounds read low 0.958 | locus YOR061W, strain CKA2, active compounds read low 0.961 | locus YOR119C, strain RIO1, active compounds read low 0.983 | [13] 0.929 | locus YOR329C, strain SCD5, active compounds read low 0.966 | locus YPL031C, strain PHO85, active compounds read low 0.978 | locus YPL153C, strain RAD53, active compounds read low 0.956 | locus YPL204W, strain HRR25, active compounds read low 0.978 | locus YPL209C, strain IPL1, active compounds read low 0.969 | [14] 0.882 | locus YPR025C, strain CCL1, active compounds read low 0.975 | locus YPR106W, strain ISR1, active compounds read low 0.96 | locus YPR111W, strain DBF20, active compounds read low 0.963 | strain NNK1, active compounds read low 0.958 | strain TSCII, active compounds read low 0.968

COc1ccccc1OCC(O)CN1CCN(CC(=O)Nc2c(C)cccc2C)CC1 (stereo not drawn)
inactive: [1] 0.996 | locus YAL021C, strain ccr4, active compounds read low 0.991 | locus YAL026C, strain drs2, active compounds read low 1.03 | locus YAL030W, strain snc1, active compounds read low 1.01 | locus YAL040C, strain CLN3, active compounds read low 1 | locus YBL061C, strain skt5, active compounds read low 1.02 | locus YBR009C, strain hhf1, active compounds read low 0.986 | locus YBR023C, strain chs3, active compounds read low 1.03 | locus YBR171W, strain sec66, active compounds read low 1.02 | locus YBR231C, strain swc5, active compounds read low 0.991 | locus YBR279W, strain paf1, active compounds read low 1.02 | locus YCL011C, strain gbp2, active compounds read low 1.01 | locus YCL016C, strain dcc1, active compounds read low 1.04 | locus YCL061C, strain MRC1 (second series), active compounds read low 1 | locus YCL061C, strain MRC1, active compounds read low 0.993 | locus YCL069W, strain vba3, active compounds read low 1.02 | locus YCR088W, strain abp1, active compounds read low 1.02 | locus YDL005C, strain med2, active compounds read low 1 | locus YDL040C, strain nat1, active compounds read low 1 | locus YDR001C, strain nth1, active compounds read low 1 | locus YDR069C, strain doa4, active compounds read low 0.991 | locus YDR137W, strain rgp1, active compounds read low 1.06 | locus YDR159W, strain sac3, active compounds read low 0.912 | locus YDR195W, strain ref2 0.993 | locus YDR297W, strain sur2, active compounds read low 1 | locus YDR334W, strain swr1, active compounds read low 1 | locus YDR335W, strain msn5, active compounds read low 1.01 | locus YDR363W, strain ESC2, active compounds read low 0.998 | locus YDR392W, strain spt3, active compounds read low 0.942 | locus YEL003W, strain gim4, active compounds read low 0.976 | locus YEL037C, strain rad23, active compounds read low 1.01 | locus YEL061C, strain CIN8 (second series), active compounds read low 0.997 | locus YER002W, strain NOP16, active compounds read low 0.993 | locus YER015W, strain faa2, active compounds read low 1.01 | locus YER016W, strain bim1, active compounds read low 1.03 | locus YER111C, strain swi4, active compounds read low 1.02 | locus YER155C, strain BEM2 (second series), active compounds read low 0.957 | locus YFR010W, strain ubp6, active compounds read low 0.97 | locus YGL167C, strain pmr1, active compounds read low 0.989 | locus YGL173C, strain kem1, active compounds read low 0.987 | locus YGL227W, strain vid30, active compounds read low 1.02 | locus YGL240W, strain doc1, active compounds read low 0.987 | locus YGL253W, strain hxk2, active compounds read low 1.06 | locus YHR013C, strain ard1, active compounds read low 1.03 | locus YHR027C, strain rpn1, active compounds read low 0.988 | [3] 1.06 | [8] 1.05 | locus YHR142W, strain chs7, active compounds read low 1.02 | locus YJL092W, strain hpr5, active compounds read low 1 | locus YJL095W, strain BCK1 (second series), active compounds read low 1.02 | [9] 1.02 | locus YJL115W, strain asf1, active compounds read low 1 | locus YJL129C, strain trk1, active compounds read low 1.03 | locus YJL154C, strain vps35, active compounds read low 1 | locus YJL164C, strain tpk1, active compounds read low 0.979 | locus YJL166W, strain qcr8, active compounds read low 0.997 | [10] 0.977 | [4] 1 | locus YKL160W, strain elf1, active compounds read low 1.01 | locus YKR026C, strain gcn3, active compounds read low 1 | locus YKR091W, strain srl3, active compounds read low 1 | locus YLL001W, strain dnm1, active compounds read low 0.964 | locus YLL026W, active compounds read low 1.01 | locus YLL041C, strain sdh2, active compounds read low 1.02 | locus YLR027C, strain aat2, active compounds read low 1 | [11] 0.982 | locus YLR221C, strain rsa3, active compounds read low 0.972 | locus YLR258W, strain gsy2, active compounds read low 1.03 | locus YLR262C, strain YPT6 (second series), active compounds read low 1.02 | locus YLR320W, strain mms22, active compounds read low 0.937 | locus YLR342W, strain FKS1, active compounds read low 1.02 | locus YLR357W, strain rsc2, active compounds read low 0.99 | locus YLR370C, strain arc18, active compounds read low 1.01 | locus YLR384C, strain iki3, active compounds read low 0.997 | locus YML120C, strain ndi1, active compounds read low 0.976 | locus YMR058W, strain fet3, active compounds read low 1.01 | locus YMR125W, strain sto1, active compounds read low 1.01 | locus YMR129W, active compounds read low 0.988 | locus YMR205C, strain PFK2, active compounds read low 1 | locus YMR231W, strain pep5, active compounds read low 1 | [5] 1.02 | locus YNL071W, strain lat1, active compounds read low 1 | [6] 1.06 | locus YNL175C, strain NOP13, active compounds read low 1.01 | [12] 0.963 | locus YNL197C, strain WHI3, active compounds read low 1.01 | locus YNL209W, strain ssb2, active compounds read low 1.02 | locus YNL224C, strain SQS1, active compounds read low 1.01 | locus YNL248C, strain rpa49, active compounds read low 1.07 | locus YNL322C, strain KRE1 (second series), active compounds read low 1.02 | locus YNR049C, strain mso1, active compounds read low 1 | locus YOR001W, strain rrp6, active compounds read low 0.924 | locus YOR070C, strain gyp1, active compounds read low 1.01 | locus YOR080W, strain dia2, active compounds read low 1.01 | locus YOR083W, strain WHI5 (second series), active compounds read low 1.02 | locus YOR083W, strain WHI5, active compounds read low 0.974 | locus YOR106W, strain vam3, active compounds read low 1.04 | [13] 1.01 | locus YOR265W, strain rbl2, active compounds read low 0.98 | locus YOR270C, strain vph1, active compounds read low 0.991 | locus YOR290C, strain snf2, active compounds read low 1.06 | locus YPL051W, strain arl3, active compounds read low 1.04 | locus YPL078C, strain atp4, active compounds read low 1.07 | locus YPL106C, strain sse1, active compounds read low 1.1 | locus YPL240C, strain hsp82, active compounds read low 1 | [7] 1.01 | [14] 1.05
